HP1b chromo inh: HP1-beta chromodomain-methylated histone interaction inhibition. P83916. AlphaScreen HP1-beta / biotin-H3K9me3 peptide binding. Potency, µM (series often up to 114 µM), hits mostly inhibitors. 390,000 tested, 0.56% active; note: nearly all actives have a fitted effect of over 70% in size
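AlphaScreen: HP1-beta (50 nM) preformed 30 min with biotin-H3(1-18)K9me3 peptide (50 nM) in PBS pH 7.4, 0.01% Tween-20. Compound added for 30 min at RT, then streptavidin donor/nickel chelate acceptor beads (10 ug/mL) for 30 min.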
BAZ2B inh: inhibitors of human BAZ2B bromodomain. Q9UIF8. 360,000 tested, 4.4% active. AlphaScreen BAZ2B-H3K14Ac peptide displacement. Potency, µM (top dose mostly 114 µM), hits mostly inhibitors; note: nearly all actives have a fitted effect of over 60% in size
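Complex of BAZ2B and biotin-H3K14Ac (50 nM apiece) forms over 30 min at RT, then faces library compounds up to 110 uM for another 30 min; AlphaScreen beads added, 20 min dark incubation, luminescence read.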
JMJD2A Tudor: blocks the human JMJD2A Tudor domain. AID 504339. 390,000 tested, 4.4% active. O75164. AlphaScreen JMJD2A-Tudor / H3K4me3 peptide binding. Potency, µM (titrated, usually from 114 µM), most hits filed as inhibitors; note: nearly all actives have a fitted effect of over 50% in size
G9a block: G9a (human) methyltransferase inhibition; Q96KQ7; G9a H3K9 monomethylation, AlphaScreen, 2 h; Potency, µM (doses to about 102 µM), usual class: inhibitors; 350,000 tested, 8.8% active; note: nearly all actives have a fitted effect of over 75% in size
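AlphaScreen read-out: biotin-H3K9 peptide (500 nM) methylation by 20 nM enzyme with 20 uM SAM, 2 h at room temperature after 15 min compound preincubation; anti-monomethyl H3K9 antibody plus donor/acceptor beads, 10 min dark.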
GLS inh: blocks human kidney-isoform glutaminase activity. AID 624170. O94925. 410,000 tested, 0.21% active. GLS enzymatic activity, qHTS titration. Potency, µM (top dose mostly 45.5 µM), actives largely listed as inhibitors
Target sequence (O94925 whole entry, looked up, canonical isoform): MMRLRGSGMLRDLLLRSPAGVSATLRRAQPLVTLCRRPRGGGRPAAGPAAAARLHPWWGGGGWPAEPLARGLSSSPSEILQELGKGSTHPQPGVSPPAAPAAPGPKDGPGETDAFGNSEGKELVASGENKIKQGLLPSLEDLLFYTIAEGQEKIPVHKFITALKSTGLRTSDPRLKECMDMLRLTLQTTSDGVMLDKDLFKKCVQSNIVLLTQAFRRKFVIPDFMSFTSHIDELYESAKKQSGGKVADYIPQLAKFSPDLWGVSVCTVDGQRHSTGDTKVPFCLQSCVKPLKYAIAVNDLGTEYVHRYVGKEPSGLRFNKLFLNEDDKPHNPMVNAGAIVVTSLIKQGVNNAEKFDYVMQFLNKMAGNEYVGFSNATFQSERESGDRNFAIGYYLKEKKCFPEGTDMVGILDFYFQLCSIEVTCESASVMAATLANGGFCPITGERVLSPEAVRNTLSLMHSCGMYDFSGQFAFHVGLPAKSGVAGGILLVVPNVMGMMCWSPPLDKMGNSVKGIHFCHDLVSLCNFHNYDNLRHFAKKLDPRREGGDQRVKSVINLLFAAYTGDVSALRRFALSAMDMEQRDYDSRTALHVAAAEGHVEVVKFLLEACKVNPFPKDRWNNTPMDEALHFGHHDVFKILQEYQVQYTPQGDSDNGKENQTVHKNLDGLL
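Enzyme dispensed in phosphate buffer (45 mM, pH 8.2, 0.02% Tween-20), compounds pinned in, then 1 mM L-glutamine solution and the glutamate oxidase–HRP–Amplex Red mix added; fluorescence read immediately and again after 30 min at room temperature.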
Numbers stand for hits; [ ] = remark or other dose. Most compounds without a hit are left out; they make up all but 10% or so of the library. Calls come from the whole dose curve; as a rule, active = well fitted curve in the direction sought with a large enough effect; inconclusive = small, poorly fitted or top-dose-only effect, or another doubt; inactive = no such curve, though single readings can be large; an effect the other way counts as inactive or inconclusive.

Screening COc1ccc(NS(=O)(=O)c2ccc3[nH]c4c(c3c2)CCCC4)c(OC)c1 returned HP1b chromo inh inactive, BAZ2B inh inconclusive, JMJD2A Tudor inconclusive, G9a block 10µM and GLS inh inactive.
`COC(=O)c1cn(NC(=O)c2ccc(F)cc2)c(=O)c2ccccc12` gave HP1b chromo inh inactive, BAZ2B inh inactive, JMJD2A Tudor inactive, G9a block inactive[2.33 µM] and GLS inh inactive.
Screening COc1ccccc1OCc1nc(C#N)c(N2CCCC2)o1 returned HP1b chromo inh inactive, BAZ2B inh inactive, JMJD2A Tudor inactive, G9a block inactive and GLS inh inactive.
Screening CCCOc1cccc(-c2cc(C(=O)NNC(=S)NCC)c3ccccc3n2)c1 returned HP1b chromo inh inactive, BAZ2B inh inactive, JMJD2A Tudor inactive, G9a block inactive[12.7 µM] and GLS inh inactive.
Screening CCOC(=O)c1c(-c2ccccc2Cl)csc1NC(=O)c1cc(S(=O)(=O)N2CCOCC2)ccc1C returned HP1b chromo inh inconclusive, BAZ2B inh inactive, JMJD2A Tudor inactive, G9a block 7.9µM and GLS inh inactive.
`COc1ccc(NS(=O)CCCc2ccccc2)cc1` (centres undefined) gave GLS inh inactive.
Screening C[C@H](NC(=O)c1ccc(C(C)(C)C)cc1)C(=O)N1CCN(C/C=C/c2ccccc2)CC1 returned HP1b chromo inh inactive, JMJD2A Tudor inactive and GLS inh inactive.
`CN(C)CCNC(=O)C(=O)C1C(=O)Nc2ccccc21` (centres undefined) gave BAZ2B inh inactive and G9a block 32µM.
For COc1cccc(NC(=O)C(=O)NCCCn2ccnc2)c1 the results were HP1b chromo inh inactive, BAZ2B inh 79.4µM, JMJD2A Tudor inactive, G9a block inactive and GLS inh inactive.
CN(C)c1ccc(C(CNS(=O)(=O)c2ccc(F)cc2)c2c[nH]c3ccccc23)cc1 (centres undefined) was read as HP1b chromo inh inconclusive, BAZ2B inh 18µM, JMJD2A Tudor 25µM, G9a block 10µM and GLS inh inactive.
Screening CCCCCCCNC1=CC(=O)CC(c2ccco2)C1 (centres undefined) returned HP1b chromo inh inactive, BAZ2B inh inconclusive, JMJD2A Tudor 50.1µM, G9a block inconclusive and GLS inh inactive.
For CCCN1CCN(C(=S)Nc2ccc([N+](=O)[O-])cc2)CC1 the results were HP1b chromo inh inactive, BAZ2B inh inactive, JMJD2A Tudor inactive, G9a block 28µM and GLS inh inactive.
Screening CCOC(=O)c1c(C)n(C)c2ccc(OCC(N)=O)cc12 returned HP1b chromo inh inactive, BAZ2B inh inactive, JMJD2A Tudor inactive, G9a block inactive and GLS inh inactive.
Screening CCN(Cc1ccncc1)C(=O)CCc1nnc(CCc2ccc(OC)cc2)o1 returned HP1b chromo inh inactive, BAZ2B inh inactive, JMJD2A Tudor inactive and GLS inh inactive.
`COC(=O)c1ccc(Oc2cc(C)nc(SC)n2)cc1` gave HP1b chromo inh inconclusive, BAZ2B inh inactive, JMJD2A Tudor 28µM, G9a block inactive and GLS inh inconclusive.
For C/C(N)=C(/C#N)C(=O)CSc1nc2ccccc2[nH]1 the results were HP1b chromo inh inconclusive, BAZ2B inh inconclusive, JMJD2A Tudor 79.4µM, G9a block inconclusive and GLS inh inactive.
Screening O=C(O)C1Cc2ccccc2CN1C(=O)COc1ccc(Br)cc1 (centres undefined) returned HP1b chromo inh inactive, JMJD2A Tudor inconclusive, G9a block 50µM and GLS inh inactive.
Screening O=C1COc2ccc(-c3csc(NCCc4ccccc4)n3)cc2N1 returned HP1b chromo inh inactive, BAZ2B inh 50.1µM, JMJD2A Tudor inconclusive, G9a block 39.8µM and GLS inh inactive.
Screening C[C@H](CO)NC(=O)[C@H](C)[C@@H]1C[C@@]1(C)[C@@H](NC(=O)OCc1ccccc1)c1ccccc1 returned HP1b chromo inh inactive, BAZ2B inh inactive, JMJD2A Tudor inactive, G9a block inactive and GLS inh inactive.
`Cn1c(-c2ccc(F)cc2)cnc1SCC(=O)Nc1ccccc1` gave HP1b chromo inh inactive, BAZ2B inh inconclusive, JMJD2A Tudor inactive, G9a block inactive[12.7 µM] and GLS inh inactive.
Screening Cc1ccc(C(C)C)cc1OCCn1cncn1 returned HP1b chromo inh 50µM, BAZ2B inh 79µM, JMJD2A Tudor 2.2µM, G9a block 11µM and GLS inh inactive.
For CCCC(=O)n1nc(-c2ccccc2)nc1SC the results were HP1b chromo inh inactive, BAZ2B inh inactive, JMJD2A Tudor inactive, G9a block 1.1µM and GLS inh inactive.
For Cc1ccc2nc(-c3cccc(SC4CCCCC4)c3)c(NC3CCCCC3)n2c1 the results were HP1b chromo inh inactive, JMJD2A Tudor inactive and GLS inh inactive.
For COc1ccc(/C=N/n2c(-c3cccs3)n[nH]c2=S)cc1 the results were HP1b chromo inh inactive, BAZ2B inh inactive, JMJD2A Tudor 45µM, G9a block inconclusive and GLS inh inactive.
O=C(NCCc1ccccc1)c1ccc(Cn2c(SCc3ccc(F)cc3)nc3cccnc32)cc1 was read as HP1b chromo inh inactive, BAZ2B inh inactive, JMJD2A Tudor inactive, G9a block inactive and GLS inh inactive.
For COc1ccccc1-c1nnc2sc(-c3cnccn3)nn12 the results were HP1b chromo inh inactive, BAZ2B inh inactive, JMJD2A Tudor 50.1µM, G9a block inconclusive and GLS inh inconclusive.
`O=C(N/N=C/c1cc2c(cc1[N+](=O)[O-])OCO2)c1ccccn1` gave HP1b chromo inh inactive, JMJD2A Tudor inconclusive and GLS inh inactive.
Screening CC(C)CN(C(=O)CN(C)C(=O)Cc1ccc(Cl)cc1)c1c(N)n(CC(C)C)c(=O)[nH]c1=O returned HP1b chromo inh inactive, BAZ2B inh inactive, JMJD2A Tudor inactive, G9a block inactive and GLS inh inactive.
`COc1cc2c(cc1OC)CN(CCC(=O)c1ccc(Br)cc1)CC2` gave HP1b chromo inh inactive, BAZ2B inh inactive, JMJD2A Tudor inconclusive, G9a block 14.1µM and GLS inh inconclusive.
For O=C(CC12CC3CC(CC(C3)C1)C2)N/N=C/c1ccc([N+](=O)[O-])o1 the results were HP1b chromo inh inactive, BAZ2B inh inactive, JMJD2A Tudor inactive, G9a block inactive and GLS inh inactive.
For Cc1ccc(/C=N/Nc2ccc(C(=O)O)cc2)s1 the results were HP1b chromo inh inactive, BAZ2B inh inconclusive, JMJD2A Tudor inactive, G9a block 14.1µM and GLS inh inactive.
For CCCCOc1ccc(C(C)NC(=O)CCS(=O)(=O)Cc2ccc(Cl)cc2)cc1 (centres undefined) the results were HP1b chromo inh inactive, BAZ2B inh inactive, JMJD2A Tudor inactive, G9a block inactive and GLS inh inactive.
`COc1cnc(-c2ccccc2)nc1Oc1cccc(C)c1` gave HP1b chromo inh inactive, BAZ2B inh inactive, JMJD2A Tudor inactive, G9a block inactive[12.7 µM] and GLS inh inactive.
